# Compound activity deposited in PubChem BioAssay by National Center for Advancing Translational Sciences (NCATS).
# Compounds with a hit are over-represented: about 1.6% of the library has one in this group of screens.
# IMPase cell inh: cell-permeable inhibitors of inositol monophosphatase (IMPase) | 120,000 tested, under 10 active | CHO-M1 cells, IP1 accumulation, HTRF TR-FRET ratio | AID 901 | inhibition (IP1 accumulation), % at 46.1 µM; active = well fitted curve in the direction sought with a large enough effect in the signal ratio, not every such curve was filed as active; inconclusive = small, poorly fitted or top-dose-only effect, or a change in a side signal; inactive = no such curve, though single readings can be large or run the other way; the % refers to the signal ratio;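 note: cells stimulated with carbachol in lithium chloride buffer; plate controls were DMSO basal wells for no effect and reference inhibitor wells for full effect; higher means more IMPase inhibition seen as more IP1 and lower FRET ratio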
# Target sequence (P97697 whole entry, looked up): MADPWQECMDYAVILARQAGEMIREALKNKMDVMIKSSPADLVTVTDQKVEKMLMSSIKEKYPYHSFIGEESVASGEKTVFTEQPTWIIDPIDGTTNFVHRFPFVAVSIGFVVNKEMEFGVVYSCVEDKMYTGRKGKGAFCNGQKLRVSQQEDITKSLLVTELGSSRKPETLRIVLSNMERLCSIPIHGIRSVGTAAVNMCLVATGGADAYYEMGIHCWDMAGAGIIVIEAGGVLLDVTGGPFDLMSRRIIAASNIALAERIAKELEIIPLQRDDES
#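 Seeded CHO-M1 cells were dosed with compound at up to 46 uM, stimulated with carbachol for 30 min, then lysed in IP-One detection reagents. Higher IP1 lowers the TR-FRET signal.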
# HTT ATP protect: Huntington cell model cytoprotection by ATP luminescence; Potency, µM (highest dose often 56.4 µM), without a hit: cytoprotection (ATP increase), hits mostly activators; actives 0.14% (n = 230,000); AID 1471; PC12 HTT-Q103 induced, cytoprotection, ATP luminescence, 40 h; note: potency is the fitted concentration of half-maximal effect; % of control where 0% means no effect; nearly all actives have a fitted effect of over 45% in size
#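 Stable PC12 Q103-GFP cells in serum-supplemented, phenol red-free DMEM; induction by tebufenozide at 100 nM final; compound dose series; cell viability quantified luminescently from ATP.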
# HTT aggregate: mutant huntingtin aggregation inhibition | PC12 HttQ103-GFP aggregates, Acumen cytometry, 40 h | Potency, µM (doses to about 46.1 µM), for the others: at the top dose activity change, negative = inhibition, actives largely listed as inhibitors | actives 1.1% (n = 220,000) | AID 1688; note: potency is the fitted concentration of half-maximal effect; % is set by controls: 0 for no effect and ±100 for the full control effect; nearly all actives have a fitted effect of over 60% in size
#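 Read-out: GFP aggregate count by laser scanning cytometer (488 nm excitation, 500-530 nm emission, 1–25 µm objects >6 SD above background). Cells: PC12, inducible HTTex1-Q103-GFP, 100 nM tebufenozide; compounds titrated.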
# LMNA splice mod: modulators of lamin A splicing. AID 1487. Potency, µM (titrated, usually from 46.1 µM), without a hit: top-dose ratio change, negative = inhibition, actives largely listed as inhibitors. HeLa LMNA splicing GFP/RFP minigene ratio, 48 h. actives 0.01% (n = 200,000); active = well fitted inhibition curve with a large enough effect in the signal ratio, with a control signal flat, not every such curve was filed as active; inconclusive = small, poorly fitted or top-dose-only effect, or effect the other way, or a change in a side signal; the % refers to the signal ratio; note: potency is the fitted concentration of half-maximal effect; % is set by controls: 0 for no effect and ±100 for the full control effect
#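 S3 HeLa stable clones carrying a lamin A-EGFP splicing minigene plus DsRed2 were seeded at 600 cells/well in Opti-MEM with 2% FBS, pin-dosed and incubated 48 h at 37°C. Acumen cytometry (488 nm) gave the GFP/RFP total-intensity ratio.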
# IMPase Li inh: IMPase inhibition in cells with lithium potentiation; CHO-M1 cells, IP1 TR-FRET (IP-One), carbachol + lithium; Potency, µM (top dose mostly 59.4 µM), inactives show at the highest dose activity, negative = IMPase inhibition, usual class: inhibitors; actives 0.35% (n = 210,000); AID 1457;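 note: IP1 builds up when IMPase is blocked and the TR-FRET signal falls; potency is the fitted concentration of half-maximal effect; plate controls were basal vehicle for no effect and high inhibitor control for full effect; nearly all actives have a fitted effect of over 50% in size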
#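 CHO cells stably expressing M1 receptor (2000/well) were cultured 16–30 h, then exposed to compounds with a small lithium addition for 30 min at 37C. IP1 was measured by TR-FRET competition; AC50 from Hill fits.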
# NPSR antag: blocks cAMP signaling of the human neuropeptide S receptor. actives 1% (n = 220,000). CHO-NPSR cells, cAMP TR-FRET, antagonist mode. AID 1461. Potency, µM (doses to about 38.3 µM), for the others: at the top dose activity change, negative = inhibition, usual class: inhibitors. Q6W5P4; note: potency is the fitted concentration of half-maximal effect; % is set by controls: 0 for no effect and ±100 for the full control effect; nearly all actives have a fitted effect of over 50% in size
# Target sequence (Q6W5P4 whole entry, looked up): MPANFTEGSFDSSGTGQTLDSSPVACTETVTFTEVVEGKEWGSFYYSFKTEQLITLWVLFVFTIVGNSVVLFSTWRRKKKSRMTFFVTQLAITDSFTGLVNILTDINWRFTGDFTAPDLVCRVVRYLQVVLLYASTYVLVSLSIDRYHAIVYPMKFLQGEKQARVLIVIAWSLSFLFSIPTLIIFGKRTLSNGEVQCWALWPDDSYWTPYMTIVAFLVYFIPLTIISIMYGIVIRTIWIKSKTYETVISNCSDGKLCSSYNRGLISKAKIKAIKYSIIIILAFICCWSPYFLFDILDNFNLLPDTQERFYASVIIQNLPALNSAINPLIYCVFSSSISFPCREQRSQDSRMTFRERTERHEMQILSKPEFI
# Active calls of the source: *; ? = inconclusive; / = no result given; [ ] = remark or other dose. Unless noted, calls come from the whole dose curve; as a rule, active = well fitted curve in the direction sought with a large enough effect; inconclusive = small, poorly fitted or top-dose-only effect, or another doubt; inactive = no such curve, though single readings can be large; an effect the other way counts as inactive or inconclusive.
SMILES,IMPase cell inh,HTT ATP protect,HTT aggregate,LMNA splice mod,IMPase Li inh,NPSR antag
C[C@@H]1C[C@@H]2[C@H]3CCC4=CC(=O)C=C[C@]4(C)[C@]3(Cl)[C@@H](O)C[C@@]2(C)[C@@]1(O)C(=O)CO,2,?,/,/,/,/
O=C1/C(=C/C=C/c2ccccc2)Oc2c1ccc(O)c2CN1CCN(CCO)CC1,/,21%[10 µM],-1%[9.22 µM],/,/,-53%
CC(C)C(=O)C(C)(C)CCc1ccccn1,/,5%[10 µM],/,/,1%,/
COc1cc(NS(=O)(=O)c2ccc(NC(=O)c3ccc(C(C)=O)cc3)cc2)nc(OC)n1,-9,/,/,/,/,/
Cc1nc(NCCc2ccccc2)c2oc3ccccc3c2n1,15,-44%,7.9µM*,?,47%[38.3 µM],-19%[46.1 µM]
C=CCOC(=O)c1ccc(-n2cnc(C)n2)nc1,/,-16%,-8%[9.22 µM],1%[9.22 µM],-3%,9%
CCCCN(CC)CCCNC(=S)Nc1ccc2nc(N3CCN(CC)CC3)cc(C)c2c1,/,-33%,?,/,7%,1%
CCCNc1nc2c(c(=O)n(C)c(=O)n2C)n1Cc1cccc(C)c1,9,10%[10 µM],14µM*,?,6%[38.3 µM],4%[46.1 µM]
Cc1ccc(C(=O)COC(=O)c2ccc3c(c2)C(=O)N(c2cccc4ncccc24)C3=O)cc1,/,28%[10 µM],20µM*,-9%,-2%,9%
Cc1cccc(C)c1NC(=O)C(C)c1ccc(-c2ccccc2)c(F)c1 (stereo not given),8,-29%,18µM*,?,0%[38.3 µM],?
O=C(CCCc1cccs1)Nc1nc2c(s1)CCCC2,18,/,0.028µM*,-10%,14%[38.3 µM],11%[46.1 µM]
CCN1CCN(Cc2c(O)ccc3c2O/C(=C\c2ccccc2)C3=O)CC1,/,-13%,-3%,/,-13%,?
CC=CC1=C(C(=O)O)N2C(=O)[C@H](NC(=O)[C@H](N)c3ccc(O)cc3)[C@@H]2SC1,/,26%,10%,/,13%,/
CCCOc1ccc(OCC(=O)c2[nH]c(C)c(C(C)=O)c2C)cc1,3,-6%,8.9µM*,?,14%[38.3 µM],-2%[46.1 µM]
Oc1c(Cl)cc(Cl)c2cccnc12,/,-48%,8.9µM*,?,1%,-30%
c1ccc2c(c1)OCC(c1csc3ncnc(N4CCOCC4)c13)O2 (stereo not given),0,-2%,13µM*,?,1%[38.3 µM],-3%[46.1 µM]
Cc1ccccc1NC(=S)NCc1ccccc1,/,5.6µM*,?,7%,4%,1%
COc1ccc(NC(=O)CSc2nc(-c3cccc(C)c3)[nH]c2-c2ccccc2)cc1OC,11,/,/,/,/,/
CCOC(=O)CN1C(=O)N[C@@H](c2cccc(C(F)(F)F)c2)[C@H](C(=O)OC)[C@H]1C,/,-14%[10 µM],/,?,5%,/
N#CC(C#N)=C1C=C2C=C(N3CCCCCC3)CCC2CC1 (stereo not given),/,-1%[10 µM],0.71µM*,?,23%,-29%
COc1ccc(-n2c(C)nc3c(cnn3-c3ccc(Cl)cc3)c2=O)cc1,9,-64%,13µM*,?,18%[38.3 µM],-29%[46.1 µM]
C[C@@H](/C=C\c1cccc(Oc2ccc(F)cc2)c1)N(O)C(N)=O,4,-44%,/,/,20%,/
CC(=O)N1CCN(c2ccc(Nc3ncnc4c3oc3ccccc34)cc2)CC1,27,-68%,18µM*,?,26%[38.3 µM],?
COc1cc(/C=C/c2[nH]c(=O)[nH]c(=O)c2[N+](=O)[O-])ccc1OCCC(C)C,/,13µM*,?,/,-1%,-8%
CCN=c1scc(-c2ccc3c(c2)NC(=O)CO3)n1N=C1CCCC1,7,-43%,11µM*,?,9%[38.3 µM],-17%[46.1 µM]
SMILES,IMPase cell inh,HTT ATP protect,HTT aggregate,LMNA splice mod,IMPase Li inh,NPSR antag
COc1ccccc1C[C@@H](Cc1nc2ccccc2[nH]1)c1nc2ccccc2[nH]1,/,2%,/,/,/,/
COC(=O)c1ccc(OC(=O)CCc2cc(OC)c(OC)c(OC)c2)cc1,/,-19%,-7%,-22%[46 µM],-3%,4%
c1ccc(Cc2nn3c(C4COc5ccccc5O4)nnc3s2)cc1 (stereo not given),1,-10%,-22%,-19%,10%,-9%[46.1 µM]
Cc1ccc(S(=O)(=O)Nc2ccccc2C(=O)c2ccc(C)c(C)c2)cc1,/,-18%[10 µM],/,/,14%,/
COc1ccc(C(=O)NCc2oc(-c3ccccc3)cc2C(=O)O)cc1,9,-1%[0.074 µM],3.2µM*,-1%,6%[38.3 µM],-6%[46.1 µM]
COc1ccccc1-c1nn2c(C3COc4ccccc4O3)nnc2s1 (stereo not given),5,-22%[0.074 µM],-16%,?,32µM*,?
COc1ccc(N/N=C(\C#N)C(=N)N2CCCCC2)cc1,/,-9%[10 µM],6%[9.22 µM],/,/,34%
O=C(OCCN=C1NS(=O)(=O)c2ccccc21)c1cccs1,/,-32%,23%,-8%[46 µM],?,2%
CS(=O)(=O)Nc1cccc(-c2ccc3ncnc(NC4CCNCC4)c3c2)c1,/,-38%,/,7%,13%,/
Nc1[nH]n2c(=O)cc(-c3ccccc3)nc2c1N=Nc1ccccc1,-3,-79%,3.2µM*,-15%,4%[38.3 µM],-13%[46.1 µM]
CCCn1c(N)c(NCCN2CCOCC2)c(=O)n(CC(=O)NCc2ccccc2)c1=O,/,-12%[10 µM],-3%,-10%[46 µM],11%,8%
Cc1cccc(C)c1NC(=O)C(NC=O)c1ccc(Cl)cc1 (stereo not given),2,-3%[10 µM],-18%,-12%,3%,8%[46.1 µM]
CC(C)(O)CC[C@@H](O)[C@](C)(O)[C@H]1CC[C@@]2(O)C3=CC(=O)[C@@H]4C[C@@H](O)[C@@H](O)C[C@]4(C)C3CC[C@]12C (stereo not given in full),/,15%[10 µM],-8%[9.22 µM],/,0%,-20%
CCCOc1ccc(CSc2nc3ccccc3[nH]2)cc1,8,-87%,7.9µM*,5%,17%[38.3 µM],-4%[46.1 µM]
CC(=O)C1=C(OC(=O)C(C)C)c2ccccc2S(=O)(=O)N1Cc1ccccc1,/,/,/,-19%[46 µM],/,/
COc1ccc2cc3c(N)c(C(=O)N4CCCC4)sc3nc2c1,-2,-4%,-6%,11%,15%[38.3 µM],-19%[46.1 µM]
COc1ccccc1NC1=C(N2CCCCC2)C(=O)c2ccccc2C1=O,9,-49%[10 µM],13µM*,?,17%,10%[46.1 µM]
Cc1ccc(Cl)cc1N1CCN(C(=O)C2CCN(S(=O)(=O)c3cccnc3)CC2)CC1,4,10%,11µM*,-14%,26%[38.3 µM],?
O=S(=O)(c1cccc(C(F)(F)F)c1)N1CCC(c2cc(-c3cccc4ccccc34)n[nH]2)CC1,-1,-74%,1µM*,18%,0%[38.3 µM],-7%[46.1 µM]
